According to PubChem BioAssay:
Calls of active or inactive are those of the source. Unless noted, the rule behind the calls is not given here.

Tests used:
[1] = resazurin metabolic signal in HepG2 cells – cell-based, resazurin fluorescence, 24 h, PK04 Diversity Set, profiling panel (AID 1172); conditions: HepG2 viability, higher = more signal
[2] = budding yeast growth changes without added modifier – OD600, strain BY4716, 24 h, basal condition, primary screen (AID 1173); conditions: S. cerevisiae BY4716 growth, OD600, 24 h; higher = more signal, called active from +8 up or from −8 down
[3] = viability profiling in MM1S myeloma cells – cell-based, resazurin fluorescence, basal, 24 h, PK04 Diversity Set, profiling panel (AID 1174); conditions: higher = more signal, called active from +8 up or from −8 down;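 note: MM1S multiple myeloma cell line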
[4] = biological target: Dihydroorotate dehydrogenase (quinone), mitochondrial (Plasmodium falciparum (isolate 3D7)) (UniProt Q08210); experiment: inhibition of P. falciparum DHODH – biochemical, C-terminal His tag, absorbance 600 nm, primary screen (AID 1175); conditions: PfDHODH enzyme, DCIP absorbance 600 nm; higher = more signal, called active from +8 up or from −8 down;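 note: recombinant parasite enzyme with a five histidine tag at its C terminus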
[5] = inhibition of PAO1 biofilm formation – strain PAO1, LB-PBS medium, absorbance 600 nm, primary screen (AID 1176); conditions: P. aeruginosa PAO1 growth/biofilm, A600, 12 h; higher = more signal
[6] = growth modulation of vineyard yeast isolate – strain RM11-1a, OD600, basal, 24 h, primary screen (AID 1177);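 note: cultures grown under basal conditions with no added stressor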; conditions: S. cerevisiae RM11-1a growth, OD600, 24 h; higher = more signal, called active from +8 up or from −8 down
[7] = growth of efflux-deficient E. coli DRC39 – strain DRC39, OD650, 24 h, E. coli filamentation inducers, primary screen (AID 1178);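 note: growth measured as culture turbidity by optical density at 650 nm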; conditions: E. coli DRC39 acrAB, higher = more signal, called active from +8 up or from −8 down
[8] = growth of efflux-deficient E. coli DRC39 – strain DRC39, OD650, 48 h, E. coli filamentation inducers, primary screen (AID 1179);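 note: screen aims at cell division blockers that make cells filament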; conditions: E. coli DRC39 delta-acrAB growth, higher = more signal, called active from +8 up or from −8 down
[9] = viability profiling in RPMI8226 myeloma cells – cell-based, resazurin fluorescence, basal, 24 h, PK04 Diversity Set, profiling panel (AID 1180); conditions: higher = more signal;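 note: RPMI8826 multiple myeloma cell line at 5000 cells per well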
[10] = biological target: E3 ubiquitin-protein ligase XIAP (Homo sapiens) (UniProt P98170); experiment: small molecules binding XIAP protein – biophysical, small-molecule microarray, fluorescence 635 nm, primary screen (AID 1181); conditions: higher = more signal;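 note: score merges 667 nm emission and signal to noise over triplicate slides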
[11] = test system: XIP peptide (Xip251-270) binding; experiment: XIP fragment 251-270 binding compounds – biochemical, small-molecule microarray, fluorescence 635/667 nm, 0.1 µg/mL protein, primary screen (AID 1182); conditions: fluorescent protein binding, 635 nm, higher = more signal, called active from +8 up or from −8 down
[12] = test system: XIP peptide (Xip251-270); experiment: compounds binding XIP fragment 251-270 – biochemical, small-molecule microarray, fluorescence 635/667 nm, 0.5 µg/mL protein, primary screen (AID 1183); conditions: fluorescence 635 nm, higher = more signal
[13] = blood-stage malaria parasite viability loss – strain 3D7, DAPI fluorescence, 100 nL, primary screen (AID 1184);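 note: parasites grown inside human red blood cells in medium with human serum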; conditions: P. falciparum 3D7 growth, 3 d, higher = more signal
[14] = biological target: Homeobox protein Hox-A13 (Mus musculus) (UniProt Q62424); experiment: disruptors of Hoxa13 oligonucleotide interaction – biochemical, fluorescence polarization, labeled oligonucleotide, primary screen (AID 1185); conditions: Hoxa13:DNA binding, 15 min, higher = more signal, called active from +8 up or from −8 down
[15] = blockers of DNA damage checkpoint Chk1 activation – imaging, HeLa, hydroxyurea, phospho-Chk1 antibody, percent positive cells, primary screen (AID 1186); conditions: hydroxyurea-induced phospho-Chk1 immunofluorescence imaging, higher = more signal
[16] = blockers of DNA damage checkpoint Chk1 activation – imaging, HeLa, hydroxyurea, phospho-Chk1 nuclear intensity, primary screen (AID 1187); conditions: hydroxyurea-induced phospho-Chk1 immunofluorescence imaging, higher = more signal

Chain of Dihydroorotate dehydrogenase (quinone), mitochondrial (Plasmodium falciparum (isolate 3D7)) (Q08210 whole entry, looked up): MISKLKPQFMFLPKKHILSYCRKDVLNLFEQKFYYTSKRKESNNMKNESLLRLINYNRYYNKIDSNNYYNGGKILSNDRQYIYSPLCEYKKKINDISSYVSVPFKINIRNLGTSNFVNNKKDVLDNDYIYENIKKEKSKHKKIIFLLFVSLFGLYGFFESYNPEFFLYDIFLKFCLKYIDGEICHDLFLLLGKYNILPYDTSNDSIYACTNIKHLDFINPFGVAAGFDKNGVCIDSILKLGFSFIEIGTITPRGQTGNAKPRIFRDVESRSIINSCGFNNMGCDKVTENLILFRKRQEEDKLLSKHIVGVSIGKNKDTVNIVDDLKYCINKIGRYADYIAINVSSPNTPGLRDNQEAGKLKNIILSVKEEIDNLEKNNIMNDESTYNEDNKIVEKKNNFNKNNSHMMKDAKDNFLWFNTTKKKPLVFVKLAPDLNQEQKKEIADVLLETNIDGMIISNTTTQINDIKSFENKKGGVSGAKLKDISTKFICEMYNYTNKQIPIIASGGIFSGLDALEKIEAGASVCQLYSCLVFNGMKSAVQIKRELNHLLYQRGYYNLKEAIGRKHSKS
Chain of Homeobox protein Hox-A13 (Mus musculus) (Q62424 whole entry, looked up): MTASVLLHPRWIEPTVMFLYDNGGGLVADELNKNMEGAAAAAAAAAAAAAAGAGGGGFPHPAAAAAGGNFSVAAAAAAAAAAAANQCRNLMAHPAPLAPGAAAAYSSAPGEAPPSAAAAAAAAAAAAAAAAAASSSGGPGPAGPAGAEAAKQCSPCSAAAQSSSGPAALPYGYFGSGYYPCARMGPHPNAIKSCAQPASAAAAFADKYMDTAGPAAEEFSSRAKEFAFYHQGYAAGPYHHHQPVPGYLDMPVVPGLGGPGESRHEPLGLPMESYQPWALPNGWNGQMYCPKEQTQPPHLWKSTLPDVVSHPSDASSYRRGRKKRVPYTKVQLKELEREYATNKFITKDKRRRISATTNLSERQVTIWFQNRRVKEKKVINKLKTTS
Chain of E3 ubiquitin-protein ligase XIAP (Homo sapiens) (P98170 whole entry, looked up, the tested form may be a part): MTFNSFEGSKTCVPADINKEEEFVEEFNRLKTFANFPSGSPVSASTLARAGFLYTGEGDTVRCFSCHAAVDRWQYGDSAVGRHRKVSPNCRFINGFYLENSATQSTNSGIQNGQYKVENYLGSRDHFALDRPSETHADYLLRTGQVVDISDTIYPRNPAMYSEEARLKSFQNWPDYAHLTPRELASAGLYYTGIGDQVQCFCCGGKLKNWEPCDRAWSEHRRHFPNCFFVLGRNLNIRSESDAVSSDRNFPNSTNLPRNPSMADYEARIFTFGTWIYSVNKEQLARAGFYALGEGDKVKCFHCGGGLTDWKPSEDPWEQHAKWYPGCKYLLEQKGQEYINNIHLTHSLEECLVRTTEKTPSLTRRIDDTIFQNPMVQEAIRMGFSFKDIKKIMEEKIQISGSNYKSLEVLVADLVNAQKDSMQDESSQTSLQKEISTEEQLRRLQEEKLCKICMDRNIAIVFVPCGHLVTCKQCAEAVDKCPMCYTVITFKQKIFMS

SMILES	z-score [1]	z-score [2]	z-score [3]	composite z-score [4]	z-score [5]	z-score [6]	z-score [7]	z-score [8]	z-score [9]	composite z-score [10]	composite z-score [11]	composite z-score [12]	z-score [13]	z-score [14]	z-score [15]	z-score [16]
O=C1NC(=O)C2C1C=CC(C(O)c1ccc(F)cc1)N2Nc1ccccn1 (stereo unspecified)	-1.78	0.272 (inactive)	-1.28 (inactive)	0.791 (inactive)	1.77 (inactive)	0.624 (inactive)	-0.684 (inactive)	-0.69 (inactive)	-1.64	0.172	-0.184 (inactive)	0.13	1.25	-1.55 (inactive)	0.255 (inactive)	0.0273 (inactive)
Cc1c(NC(=O)/C(C#N)=C/c2ccc(Cl)cc2)c(=O)n(-c2ccccc2)n1C	0.244	-0.429 (inactive)	0.103 (inactive)	-2.14 (inactive)	0.888 (inactive)	-0.704 (inactive)	1.43 (inactive)	1.5 (inactive)	-0.345	-0.0871	0.773 (inactive)	0.876	0.468	-3.94 (inactive)	-0.0496 (inactive)	-0.246 (inactive)
[N-]=[N+]=NCc1ccccc1C[C@]1(C(=O)O)COC(c2ccc(OCCCO)cc2)=N1	0.24	0.59 (inactive)	-0.591 (inactive)	1.54 (inactive)	0.37 (inactive)	-0.163 (inactive)	-0.149 (inactive)	-0.0558 (inactive)	-0.279	-0.445	-0.4 (inactive)	0.264	1.24	-3.85 (inactive)	0.0203 (inactive)	-0.313 (inactive)
C=CCN1C(=O)[C@]2(O[C@H](CCn3cc([C@H](O)c4ccccc4)nn3)[C@@H]([Si](C)(C)c3ccc(OC)cc3)[C@@H]2C)c2cc(N3C(=O)c4cccc5cccc3c45)ccc21	-1.1	0.0523 (inactive)	-2.78 (inactive)	0.739 (inactive)	1.69 (inactive)	0.88 (inactive)	0.908 (inactive)	0.591 (inactive)	-3.61	0.0435	0.767 (inactive)	0.312	-2.75	-3.64 (inactive)	-0.65 (inactive)	-0.164 (inactive)
O=C1N(CCS(=O)(=O)c2ccccc2)c2ccccc2[C@@H]2OC(c3ccc(OCCCO)cc3)=N[C@]12CCS(=O)(=O)c1ccccc1	0.546	1.24 (inactive)	-0.0861 (inactive)	-0.038 (inactive)	1.73 (inactive)	1.8 (inactive)	0.481 (inactive)	-0.468 (inactive)	-0.63	-0.265	3.92 (inactive)	0.83	-2.18	0.806 (inactive)	0.38 (inactive)	0.682 (inactive)
O=C(NCCO)C1=C[C@H](Oc2ccccc2I)[C@@H](O)[C@H](NCc2ccc(F)cc2)C1	-1.47	-2.04 (inactive)	-0.206 (inactive)	-0.287 (inactive)	0.367 (inactive)	0.423 (inactive)	-0.802 (inactive)	-1.44 (inactive)	-0.264	0.181	0.234 (inactive)	-0.875	-1.61	-6.81 (inactive)	0.079 (inactive)	-0.34 (inactive)
C=CC[C@]1(C(=O)NCc2ccccc2)COC(c2ccc(OCCCO)cc2)=N1	-0.137	-1.92 (inactive)	-1.4 (inactive)	-0.267 (inactive)	-0.0025 (inactive)	0.02 (inactive)	0.729 (inactive)	-0.145 (inactive)	-0.874	0.001	-0.398 (inactive)	0.779	-0.823	-4.86 (inactive)	-0.059 (inactive)	-0.0405 (inactive)
C=C(C(=O)CC[C@@H](OC(C)=O)c1cccc(OCCO)c1)C(C)C	-1.1	-1.03 (inactive)	-0.353 (inactive)	-0.842 (inactive)	0.26 (inactive)	1.11 (inactive)	-1.29 (inactive)	-1.06 (inactive)	0.173	0.686	0.723 (inactive)	0.436	-1.01	-4.41 (inactive)	-0.0088 (inactive)	0.158 (inactive)
CCCCC(=C=CC[C@@H](O)c1cccc(OCCO)c1)C[C@@H](O)COCc1ccccc1	0.161	-2.28 (inactive)	-0.164 (inactive)	-2.23 (inactive)	0.212 (inactive)	-2.76 (inactive)	0.812 (inactive)	0.577 (inactive)	0.528	-0.0561	-0.0344 (inactive)	0.713	-1.1	-4.82 (inactive)	-0.255 (inactive)	0.827 (inactive)
COC(=O)[C@@H]1N=C(c2ccc(OCCCO)cc2)O[C@@H]1c1ccccc1CN=[N+]=[N-]	1.25	-1.46 (inactive)	0.55 (inactive)	-0.487 (inactive)	-0.636 (inactive)	0.657 (inactive)	0.0547 (inactive)	0.396 (inactive)	0.11	0.279	0.0222 (inactive)	0.362	-0.776	-2.74 (inactive)	-0.196 (inactive)	-0.0701 (inactive)
[N-]=[N+]=NCc1ccccc1C[C@]1(C(=O)N2CCCCC2)N=C(c2ccc(OCCCO)cc2)O[C@H]1c1ccccc1	0.116	1.71 (inactive)	-2.13 (inactive)	0.939 (inactive)	-0.372 (inactive)	2.8 (inactive)	0.914 (inactive)	1.23 (inactive)	-5.14	0.17	0.404 (inactive)	0.779	-2.34	-4.35 (inactive)	-0.527 (inactive)	-0.286 (inactive)
